Measurements as given in PubChem BioAssay AID1159580 (chemical genetic matrix, 2015).
Among all 5,500 compounds or so, about 2,000 (36%) were called active. Another 18% or so got no clear call; they are omitted. No stated cut-off is given here; in the data, active means normalized growth mostly below about 0.91 (no sharp cut-off); inconclusive means no clear call, values can overlap the other calls; inactive means mostly above about 0.92. The list shows a part of the results.

Experiment: chemical genetic growth profiling, strain panel (AID 1159580);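 further: tested at 20 µM; growth read once vehicle control cultures reached saturation at 30 °C; 1 = growth at the plate median or of vehicle wells; lower values mean less growth of the strain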
Details: growth OD

Measured: normalized growth

C[n+]1c2cc(N)ccc2cc2ccc(N)cc21
active: S. cerevisiae deletion strains, locus YKL160W, strain elf1, hits give low values 0.586 | S. cerevisiae deletion strains, locus YKL190W, strain CNB1, hits give low values 0.85 | S. cerevisiae deletion strains, locus YKR001C, strain vps1, hits give low values 0.844 | S. cerevisiae deletion strains, locus YKR026C, strain gcn3, hits give low values 0.696 | S. cerevisiae deletion strains, locus YKR091W, strain srl3, hits give low values 0.784 | S. cerevisiae deletion strains, locus YLL001W, strain dnm1, hits give low values 0.456 | S. cerevisiae deletion strains, locus YLL026W, hits give low values 0.471 | S. cerevisiae deletion strains, locus YLL041C, strain sdh2, hits give low values 0.652 | S. cerevisiae deletion strains, locus YLR027C, strain aat2, hits give low values 0.446 | S. cerevisiae deletion strains, locus YLR058C, strain SHM2, hits give low values 0.743 | S. cerevisiae deletion strains, locus YLR102C, strain apc9, hits give low values 0.924 | S. cerevisiae deletion strains, locus YLR221C, strain rsa3, hits give low values 0.468 | S. cerevisiae deletion strains, locus YLR258W, strain gsy2, hits give low values 0.524 | S. cerevisiae deletion strains, locus YLR262C, strain YPT6 (second series), hits give low values 0.718 | S. cerevisiae deletion strains, locus YLR268W, strain sec22, hits give low values 0.776 | S. cerevisiae deletion strains, locus YLR320W, strain mms22, hits give low values 0.191 | S. cerevisiae deletion strains, locus YLR330W, strain CHS5, hits give low values 0.863 | S. cerevisiae deletion strains, locus YLR342W, strain FKS1, hits give low values 0.752 | S. cerevisiae deletion strains, locus YLR357W, strain rsc2, hits give low values 0.669 | S. cerevisiae deletion strains, locus YLR370C, strain arc18, hits give low values 0.506 | S. cerevisiae deletion strains, locus YLR371W, strain rom2, hits give low values 0.908 | S. cerevisiae deletion strains, locus YLR384C, strain iki3, hits give low values 0.682 | S. cerevisiae deletion strains, locus YLR418C, strain cdc73, hits give low values 0.727 | S. cerevisiae deletion strains, locus YML016C, strain PPZ1, hits give low values 0.806 | S. cerevisiae deletion strains, locus YML032C, strain rad52, hits give low values 0.195 | S. cerevisiae deletion strains, locus YML120C, strain ndi1, hits give low values 0.409 | S. cerevisiae deletion strains, locus YML124C, strain tub3, hits give low values 0.928 | S. cerevisiae deletion strains, locus YMR058W, strain fet3, hits give low values 0.531 | S. cerevisiae deletion strains, locus YMR078C, strain ctf18, hits give low values 0.783 | S. cerevisiae deletion strains, locus YMR125W, strain sto1, hits give low values 0.703 | S. cerevisiae deletion strains, locus YMR129W, hits give low values 0.648 | S. cerevisiae deletion strains, locus YMR205C, strain PFK2, hits give low values 0.439 | S. cerevisiae deletion strains, locus YMR223W, strain ubp8, hits give low values 0.717 | S. cerevisiae deletion strains, locus YMR263W, strain SAP30, hits give low values 0.626 | S. cerevisiae deletion strains, locus YNL067W, strain RPL9B, hits give low values 0.698 | S. cerevisiae deletion strains, locus YNL071W, strain lat1, hits give low values 0.28 | S. cerevisiae deletion strains, locus YNL128W, strain TEP1, hits give low values 0.613 | S. cerevisiae deletion strains, locus YNL153C, strain GIM3, hits give low values 0.744 | S. cerevisiae deletion strains, locus YNL209W, strain ssb2, hits give low values 0.554 | S. cerevisiae deletion strains, locus YNL233W, strain BNI4, hits give low values 0.725 | S. cerevisiae deletion strains, locus YNL248C, strain rpa49, hits give low values 0.167 | S. cerevisiae deletion strains, locus YNL250W, strain rad50, hits give low values 0.817 | S. cerevisiae deletion strains, locus YNL271C, strain bni1, hits give low values 0.911 | S. cerevisiae deletion strains, locus YNL298W, strain CLA4, hits give low values 0.896 | S. cerevisiae deletion strains, locus YNL307C, strain MCK1, hits give low values 0.66 | S. cerevisiae deletion strains, locus YNL322C, strain KRE1 (second series), hits give low values 0.218 | S. cerevisiae deletion strains, locus YNL322C, strain KRE1, hits give low values 0.836 | S. cerevisiae deletion strains, locus YNR049C, strain mso1, hits give low values 0.677 | S. cerevisiae deletion strains, locus YNR052C, strain pop2, hits give low values 0.801 | S. cerevisiae deletion strains, locus YOL006C, strain TOP1, hits give low values 0.349 | S. cerevisiae deletion strains, locus YOL147C, strain pex11, hits give low values 0.882 | S. cerevisiae deletion strains, locus YOR001W, strain rrp6, hits give low values 0.442 | S. cerevisiae deletion strains, locus YOR061W, strain CKA2, hits give low values 0.865 | S. cerevisiae deletion strains, locus YOR069W, strain VPS5, hits give low values 0.915 | S. cerevisiae deletion strains, locus YOR070C, strain gyp1, hits give low values 0.557 | S. cerevisiae deletion strains, locus YOR080W, strain dia2, hits give low values 0.409 | S. cerevisiae deletion strains, locus YOR083W, strain WHI5, hits give low values 0.452 | S. cerevisiae deletion strains, locus YOR106W, strain vam3, hits give low values 0.38 | S. cerevisiae deletion strains, locus YOR136W, strain idh2, hits give low values 0.91 | S. cerevisiae deletion strains, locus YOR144C, strain elg1, hits give low values 0.858 | S. cerevisiae deletion strains, locus YOR184W, strain ser1, hits give low values 0.664 | S. cerevisiae deletion strains, locus YOR231W, strain MKK1, hits give low values 0.822 | S. cerevisiae deletion strains, locus YOR265W, strain rbl2, hits give low values 0.599 | S. cerevisiae deletion strains, locus YOR270C, strain vph1, hits give low values 0.353 | S. cerevisiae deletion strains, locus YOR290C, strain snf2, hits give low values 0.447 | S. cerevisiae deletion strains, locus YPL051W, strain arl3, hits give low values 0.597 | S. cerevisiae deletion strains, locus YPL055C, strain LGE1, hits give low values 0.678 | S. cerevisiae deletion strains, locus YPL078C, strain atp4, hits give low values 0.465 | S. cerevisiae deletion strains, locus YPL106C, strain sse1, hits give low values 0.695 | S. cerevisiae deletion strains, locus YPL240C, strain hsp82, hits give low values 0.685 | S. cerevisiae deletion strains, locus YPL241C, strain CIN2, hits give low values 0.88 | S. cerevisiae deletion strains, locus YPR119W, strain clb2, hits give low values 0.92 | S. cerevisiae deletion strains, locus YPR163C, strain tif3, hits give low values 0.883 | S. cerevisiae deletion strains, locus YPR167C, strain met16, hits give low values 0.865 | S. cerevisiae deletion strains, strain wtn01, hits give low values 0.793 | S. cerevisiae strains, strain wild type, hits give low values 0.831
inactive: S. cerevisiae deletion strains, locus YKL009W, strain mrt4, hits give low values 0.933 | S. cerevisiae deletion strains, locus YKL068W, hits give low values 0.956 | S. cerevisiae deletion strains, locus YKL085W, strain MDH1 (second series), hits give low values 0.963 | S. cerevisiae deletion strains, locus YKL085W, strain MDH1, hits give low values 0.963 | S. cerevisiae deletion strains, locus YLR039C, strain RIC1, hits give low values 0.906 | S. cerevisiae deletion strains, locus YLR113W, strain HOG1, hits give low values 0.862 | S. cerevisiae deletion strains, locus YLR262C, strain YPT6, hits give low values 0.902 | S. cerevisiae deletion strains, locus YLR342W, strain FKS1 (second series), hits give low values 0.802 | S. cerevisiae deletion strains, locus YMR231W, strain pep5, hits give low values 0.945 | S. cerevisiae deletion strains, locus YMR307W, strain GAS1, hits give low values 0.874 | S. cerevisiae deletion strains, locus YNL183C, strain NPR1, hits give low values 0.87 | S. cerevisiae deletion strains, locus YOL012C, strain htz1 0.393 | S. cerevisiae deletion strains, locus YOR316C, strain cot1, hits give low values 0.926 | S. cerevisiae deletion strains, locus YPL256C, strain CLN2, hits give low values 0.903 | S. cerevisiae deletion strains, locus YPR141C, strain kar3, hits give low values 0.93
